Test results published in PubChem BioAssay (EPA / NIEHS).
Activity calls are given as the source filed them. The calls were made as follows: active = hit-call score of the fitted dose curve at least 0.9, where 1 is the maximum; inactive = score below 0.9.

Read-out: cysteine-aspartic acid protease (CASP8), CASP8 (gene 841)
Experiment: LTEA_HepaRG_CASP8: Life Technologies and Expression Analysis (LTEA) Assay for cysteine-aspartic acid protease (CASP8) using HepaRG (AID 2283480)
Details: mRNA level, 48 h; actives raise or lower the signal
Outline: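 Concentration-response in duplicate up to 100 uM (half-log steps, 0.5% DMSO) on differentiated HepaRG cultures for 48 h. Expression change of CASP8 mRNA is determined by TaqMan qRT-PCR with housekeeping-gene normalization.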

Sequence of Cytochrome P450 2C19 (Homo sapiens) (P33261 whole entry, looked up): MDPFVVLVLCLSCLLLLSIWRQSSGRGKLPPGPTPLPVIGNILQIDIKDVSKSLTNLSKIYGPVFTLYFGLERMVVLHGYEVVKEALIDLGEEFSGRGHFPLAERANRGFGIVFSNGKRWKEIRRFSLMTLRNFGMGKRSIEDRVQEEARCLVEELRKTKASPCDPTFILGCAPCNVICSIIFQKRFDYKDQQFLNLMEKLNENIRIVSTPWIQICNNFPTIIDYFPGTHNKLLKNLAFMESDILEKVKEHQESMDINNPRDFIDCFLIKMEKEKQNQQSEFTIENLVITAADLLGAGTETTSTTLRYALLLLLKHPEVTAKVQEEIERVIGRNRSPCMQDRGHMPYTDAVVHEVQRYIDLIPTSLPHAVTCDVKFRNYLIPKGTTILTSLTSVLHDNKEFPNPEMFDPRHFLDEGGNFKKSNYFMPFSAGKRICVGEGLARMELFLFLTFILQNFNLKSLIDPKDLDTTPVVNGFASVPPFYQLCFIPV

Structure (SMILES) | outcome | AC50
N#CN=C1SCCN1Cc1ccc(Cl)nc1 | inactive | –
CNC(=O)N(C)c1nnc(C(C)(C)C)s1 | inactive | –
CC(C)NC(=O)N1CC(=O)N(c2cc(Cl)cc(Cl)c2)C1=O | inactive | –
O=C(Nc1ccccc1-c1ccc(Cl)cc1)c1cccnc1Cl | inactive | –
O=P(O)(O)CCCl | inactive | –
Cn1c(-c2ccccc2)cc(-c2ccccc2)[n+]1C | – | 89.2 µM (active)
CC1(C)C(C=C(Cl)Cl)C1C(=O)OC(C#N)c1cccc(Oc2ccccc2)c1 (stereo not given) | inactive | –
COC(=O)NS(=O)(=O)c1ccc(N)cc1 | inactive | –
CCOc1cc(C(C)(C)C)ccc1C1COC(c2c(F)cccc2F)=N1 (stereo not given) | inactive | –
C=CCOC(=O)C(C)(C)OC(=O)c1cc(-n2c(=O)cc(C(F)(F)F)n(C)c2=O)ccc1Cl | inactive | –
Cc1c(COC(=O)[C@@H]2[C@H](/C=C(\Cl)C(F)(F)F)C2(C)C)cccc1-c1ccccc1 | inactive | –
CC(C)Oc1cccc(NC(=O)c2ccccc2C(F)(F)F)c1 | inactive | –
COCC(C)N(C(=O)CCl)c1c(C)csc1C (stereo not given) | inactive | –
CC1(C)CCC(=Cc2ccc(Cl)cc2)C1(O)Cn1cncn1 (stereo not given) | inactive | –
CC(C)N1C(=O)N(c2ccccc2)CSC1=NC(C)(C)C | inactive | –

Read-out: Cytochrome P450 (CYP2B6), CYP2B6 (gene 1555)
Experiment: LTEA_HepaRG_CYP2B6: Life Technologies and Expression Analysis (LTEA) Assay for Cytochrome P450 (CYP2B6) using HepaRG (AID 2283481)
Details: mRNA level, 48 h; actives raise or lower the signal
Outline: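 Differentiated HepaRG cells, serum-free induction medium, exposed 48 h in duplicate to 8-point half-log concentrations from 100 uM in 0.5% DMSO. CYP2B6 mRNA by qRT-PCR, normalized to ACTB, GAPDH, POLR2A; bidirectional fit versus DMSO.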

Structure (SMILES) | AC50 | outcome
Cc1cc(C)nc(Nc2ccccc2)n1 | 6.39 µM (active) | –
C=C(C)CN(CC)c1c([N+](=O)[O-])cc(C(F)(F)F)cc1[N+](=O)[O-] | 23.6 µM (active) | –
Cc1ccc(N=CN(C)C=Nc2ccc(C)cc2C)c(C)c1 | 30.3 µM (active) | –
CN=C=S | – | inactive
CC(C)=CC1C(C(=O)OCc2coc(Cc3ccccc3)c2)C1(C)C (stereo not given) | 20.1 µM (active) | –
CCCCOCN(C(=O)CCl)c1c(CC)cccc1CC | 40 µM (active) | –
COCC(=O)N(c1c(C)cccc1C)C(C)C(=O)OC (stereo not given) | 1.23 µM (active) | –
CSC(=O)c1c(C(F)F)nc(C(F)(F)F)c(C(=O)SC)c1CC(C)C | 11.8 µM (active) | –
COc1cc(Cl)c(OC)cc1Cl | 1.23 µM (active) | –
CC(C)N1C(=O)c2ccccc2NS1(=O)=O | 50 µM (active) | –
CCOP(=S)(OCC)Oc1nc(Cl)n(C(C)C)n1 | 1.78 µM (active) | –
Clc1nc(Cl)nc(Nc2ccccc2Cl)n1 | 34.8 µM (active) | –
CC1(C)C(C(=O)OC(C#N)c2cccc(Oc3ccccc3)c2)C1(C)C (stereo not given) | 67.6 µM (active) | –
COP(=O)(OC)O/C(C)=C/C(=O)N(C)C | – | inactive
COc1ccc(-c2ccccc2)cc1NNC(=O)OC(C)C | – | inactive
OC(c1ccc(Cl)cc1)(c1ccc(Cl)cc1)C(Cl)(Cl)Cl | 11.8 µM (active) | –
CCCC(=NOCC)C1=C(O)CC(CC(C)SCC)CC1=O (stereo not given) | 46.2 µM (active) | –
COc1cc(OC)nc(NC(=O)NS(=O)(=O)c2ncccc2OCC(F)(F)F)n1 | 23.8 µM (active) | –

Structure (SMILES) | AC50 | outcome
CO/N=C(/C1=NOCCO1)c1ccccc1Oc1ncnc(Oc2ccccc2Cl)c1F | 21.1 µM (active) | –
CCN(CC)C(=O)C(C)Oc1cccc2ccccc12 (stereo not given) | 12 µM (active) | –
CCCCC(C#N)(Cn1cncn1)c1ccc(Cl)cc1 (stereo not given) | 3.06 µM (active) | –
N#CN=C1SCCN1Cc1ccc(Cl)nc1 | 28.6 µM (active) | –
CNC(=O)N(C)c1nnc(C(C)(C)C)s1 | 31.6 µM (active) | –
CC(C)NC(=O)N1CC(=O)N(c2cc(Cl)cc(Cl)c2)C1=O | 3.63 µM (active) | –
O=C(Nc1ccccc1-c1ccc(Cl)cc1)c1cccnc1Cl | 1.62 µM (active) | –
O=P(O)(O)CCCl | – | inactive
Cn1c(-c2ccccc2)cc(-c2ccccc2)[n+]1C | 11.3 µM (active) | –
CC1(C)C(C=C(Cl)Cl)C1C(=O)OC(C#N)c1cccc(Oc2ccccc2)c1 (stereo not given) | 9.35 µM (active) | –
COC(=O)NS(=O)(=O)c1ccc(N)cc1 | – | inactive
CCOc1cc(C(C)(C)C)ccc1C1COC(c2c(F)cccc2F)=N1 (stereo not given) | 8.33 µM (active) | –
C=CCOC(=O)C(C)(C)OC(=O)c1cc(-n2c(=O)cc(C(F)(F)F)n(C)c2=O)ccc1Cl | 6.65 µM (active) | –
CC(C)Oc1cccc(NC(=O)c2ccccc2C(F)(F)F)c1 | 33 µM (active) | –
COCC(C)N(C(=O)CCl)c1c(C)csc1C (stereo not given) | 2.05 µM (active) | –
CC1(C)CCC(=Cc2ccc(Cl)cc2)C1(O)Cn1cncn1 (stereo not given) | 2.72 µM (active) | –
CC(C)N1C(=O)N(c2ccccc2)CSC1=NC(C)(C)C | 89.3 µM (active) | –

Read-out: Cytochrome P450 2C19 (Homo sapiens) (UniProt P33261)
Experiment: LTEA_HepaRG_CYP2C19: Life Technologies and Expression Analysis (LTEA) Assay for CYP2C19 using HepaRG (AID 2283482)
Details: mRNA level, 48 h; actives raise or lower the signal
Outline: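 Differentiated human HepaRG cells were exposed for 48 h in serum-free induction medium to 8 concentrations (top 100 uM, half-log steps, 0.5% DMSO). CYP2C19 mRNA was measured by qRT-PCR, normalized to ACTB/GAPDH/POLR2A, and fitted bidirectionally against DMSO.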

Structure (SMILES) | outcome | AC50
Cc1cc(C)nc(Nc2ccccc2)n1 | inactive | –
C=C(C)CN(CC)c1c([N+](=O)[O-])cc(C(F)(F)F)cc1[N+](=O)[O-] | – | 50 µM (active)
Cc1ccc(N=CN(C)C=Nc2ccc(C)cc2C)c(C)c1 | inactive | –
CN=C=S | inactive | –
CC(C)=CC1C(C(=O)OCc2coc(Cc3ccccc3)c2)C1(C)C (stereo not given) | – | 15.5 µM (active)
CCCCOCN(C(=O)CCl)c1c(CC)cccc1CC | – | 50 µM (active)
COCC(=O)N(c1c(C)cccc1C)C(C)C(=O)OC (stereo not given) | – | 3.91 µM (active)
CSC(=O)c1c(C(F)F)nc(C(F)(F)F)c(C(=O)SC)c1CC(C)C | – | 12.2 µM (active)
CC(C)N1C(=O)c2ccccc2NS1(=O)=O | inactive | –
CCOP(=S)(OCC)Oc1nc(Cl)n(C(C)C)n1 | – | 12.7 µM (active)
Clc1nc(Cl)nc(Nc2ccccc2Cl)n1 | – | 10.3 µM (active)
CC1(C)C(C(=O)OC(C#N)c2cccc(Oc3ccccc3)c2)C1(C)C (stereo not given) | – | 50 µM (active)
COP(=O)(OC)O/C(C)=C/C(=O)N(C)C | inactive | –
COc1ccc(-c2ccccc2)cc1NNC(=O)OC(C)C | inactive | –
OC(c1ccc(Cl)cc1)(c1ccc(Cl)cc1)C(Cl)(Cl)Cl | – | 85.2 µM (active)
CCCC(=NOCC)C1=C(O)CC(CC(C)SCC)CC1=O (stereo not given) | – | 29.6 µM (active)
COc1cc(OC)nc(NC(=O)NS(=O)(=O)c2ncccc2OCC(F)(F)F)n1 | – | 16.3 µM (active)
CO/N=C(/C1=NOCCO1)c1ccccc1Oc1ncnc(Oc2ccccc2Cl)c1F | – | 29.5 µM (active)

Structure (SMILES) | outcome | AC50
CCN(CC)C(=O)C(C)Oc1cccc2ccccc12 (stereo not given) | – | 12.6 µM (active)
CCCCC(C#N)(Cn1cncn1)c1ccc(Cl)cc1 (stereo not given) | – | 5.75 µM (active)
N#CN=C1SCCN1Cc1ccc(Cl)nc1 | – | 34.1 µM (active)
CNC(=O)N(C)c1nnc(C(C)(C)C)s1 | inactive | –
CC(C)NC(=O)N1CC(=O)N(c2cc(Cl)cc(Cl)c2)C1=O | inactive | –
O=C(Nc1ccccc1-c1ccc(Cl)cc1)c1cccnc1Cl | inactive | –
O=P(O)(O)CCCl | – | 0.396 µM (active)
Cn1c(-c2ccccc2)cc(-c2ccccc2)[n+]1C | – | 50 µM (active)
CC1(C)C(C=C(Cl)Cl)C1C(=O)OC(C#N)c1cccc(Oc2ccccc2)c1 (stereo not given) | – | 23.7 µM (active)
COC(=O)NS(=O)(=O)c1ccc(N)cc1 | inactive | –
CCOc1cc(C(C)(C)C)ccc1C1COC(c2c(F)cccc2F)=N1 (stereo not given) | – | 8.34 µM (active)
C=CCOC(=O)C(C)(C)OC(=O)c1cc(-n2c(=O)cc(C(F)(F)F)n(C)c2=O)ccc1Cl | inactive | –
Cc1c(COC(=O)[C@@H]2[C@H](/C=C(\Cl)C(F)(F)F)C2(C)C)cccc1-c1ccccc1 | – | 17.9 µM (active)
CC(C)Oc1cccc(NC(=O)c2ccccc2C(F)(F)F)c1 | – | 40.2 µM (active)
COCC(C)N(C(=O)CCl)c1c(C)csc1C (stereo not given) | inactive | –
CC1(C)CCC(=Cc2ccc(Cl)cc2)C1(O)Cn1cncn1 (stereo not given) | – | 5.03 µM (active)
CC(C)N1C(=O)N(c2ccccc2)CSC1=NC(C)(C)C | – | 11.4 µM (active)
